Inconclusive results are not listed. The source made the active and inactive calls. Unless noted, the call rests on the fitted dose curve.
Experiments:
[1] = Nuclear factor erythroid 2-related factor 2/antioxidant responsive element (Nrf2/ARE) small molecule agonists: qHTS cell viability counter screen in human keratinocytes (AID 1919968; active means well fitted curve in the direction sought with a large enough effect in the repeat runs; an effect the other way counts as inactive or inconclusive; further: nearly all actives have a fitted effect of over 55% in size)
In short: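 KeratinoSens HaCaT cells, 1,500/well, preincubated 5 h, then exposed to compounds in DMSO for 23 h at 37 C/5% CO2. Viability read as CellTiter-Fluor fluorescence after 1 h, in the same wells as the ARE-luciferase read.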

[2] = Nuclear factor erythroid 2-related factor 2/antioxidant responsive element (Nrf2/ARE) small molecule agonists: luciferase reporter gene qHTS assay in human keratinocytes (AID 1919969); further: nearly all actives have a fitted effect of over 35% in size
[3] = target: Gonadotropin-releasing hormone receptor (Homo sapiens) (UniProt P30968); experiment: Human gonadotropin-releasing hormone receptor (GnRHR) small molecule agonists, calcium flux assay in GnRHR-HEK293 cells (AID 1920063); further: nearly all actives have a fitted effect of over 35% in size
Gonadotropin-releasing hormone receptor (Homo sapiens), sequence (P30968 whole entry, looked up): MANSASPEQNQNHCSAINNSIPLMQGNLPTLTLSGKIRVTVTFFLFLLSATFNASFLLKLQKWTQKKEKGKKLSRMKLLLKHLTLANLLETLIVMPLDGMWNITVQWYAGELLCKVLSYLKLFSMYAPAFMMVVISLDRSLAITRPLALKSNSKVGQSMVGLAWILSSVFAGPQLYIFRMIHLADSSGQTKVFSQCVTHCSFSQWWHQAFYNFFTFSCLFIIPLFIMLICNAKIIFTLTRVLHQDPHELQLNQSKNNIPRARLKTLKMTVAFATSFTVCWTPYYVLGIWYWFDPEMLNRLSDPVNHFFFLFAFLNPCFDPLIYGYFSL
In short: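 HEK293 cells stably expressing human GnRHR were dye-loaded for 1 h at 37 C. Compound was added in agonist mode and fluorescence (Ex/Em 480/540) recorded kinetically for 3 min. Fifteen concentrations, triplicates.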

[4] = target: KiSS-1 receptor (Homo sapiens) (UniProt Q969F8); experiment: Human kisspeptin (KISS1R) small molecule agonists, calcium flux assay in KISS1R-HEK293 cells (AID 1920064; active means well fitted curve in the direction sought with a large enough effect in the repeat runs; an effect the other way counts as inactive or inconclusive)
KiSS-1 receptor (Homo sapiens), sequence (Q969F8 whole entry, looked up): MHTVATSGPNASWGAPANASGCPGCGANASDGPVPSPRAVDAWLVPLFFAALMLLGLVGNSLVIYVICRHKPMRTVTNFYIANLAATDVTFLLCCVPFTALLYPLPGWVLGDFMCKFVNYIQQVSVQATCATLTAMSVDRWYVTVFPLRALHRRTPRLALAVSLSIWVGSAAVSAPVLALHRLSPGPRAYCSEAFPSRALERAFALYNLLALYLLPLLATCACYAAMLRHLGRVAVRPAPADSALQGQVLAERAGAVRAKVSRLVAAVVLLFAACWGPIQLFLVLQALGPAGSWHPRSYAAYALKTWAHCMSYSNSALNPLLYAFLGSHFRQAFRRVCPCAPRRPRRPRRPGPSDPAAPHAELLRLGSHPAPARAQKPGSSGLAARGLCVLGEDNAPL
In short: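 HEK293 cells stably expressing human KISS1R were loaded with calcium dye for 1 h at 37 C, then given compound; fluorescence (Ex/Em 480/540) was read kinetically for 3 min. Fifteen concentrations, triplicate.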

[5] = G protein-coupled receptor (GPCR) small molecule agonists, calcium flux assay: HEK293 wild type cell line counter screen (AID 1920065)
In short: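 Wild-type HEK293 cells plated 18 h, loaded with calcium dye 1 h at 37 C, then compounds added in agonist mode (ATP as positive control). Kinetic fluorescence Ex/Em 480/540 recorded 3 min at 1 sec intervals; 15 concentrations, triplicate.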

[6] = p53 small molecule agonists, cell-based qHTS assay with human liver microsomes: qHTS cell viability counter screen (AID 1963579); further: nearly all actives have a fitted effect of over 45% in size
In short: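 Cells carrying the p53 response-element beta-lactamase reporter are treated for 16 h at 37 C with test compounds in the presence of human liver microsomes and NADPH (both 0.5 mg/mL final); ATP-based CellTiter-Glo luminescence then reports viability.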

[7] = p53 small molecule agonists, cell-based qHTS assay: qHTS cell viability counter screen (AID 1963581); further: nearly all actives have a fitted effect of over 45% in size
In short: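 p53RE-bla HCT-116 cells, compounds added 5 h after plating and incubated 16 h at 37 C. Cytotoxicity measured in the same wells as intracellular ATP by CellTiter-Glo luminescence after 30 min at room temperature.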

[8] = target: 5-hydroxytryptamine receptor 2A (Homo sapiens) (UniProt P28223); experiment: 5-hydroxytryptamine receptor 2A (HTR2A) small molecule antagonists, cell-based qHTS assay (AID 1963586); further: nearly all actives have a fitted effect of over 45% in size
5-hydroxytryptamine receptor 2A (Homo sapiens), sequence (P28223 whole entry, looked up): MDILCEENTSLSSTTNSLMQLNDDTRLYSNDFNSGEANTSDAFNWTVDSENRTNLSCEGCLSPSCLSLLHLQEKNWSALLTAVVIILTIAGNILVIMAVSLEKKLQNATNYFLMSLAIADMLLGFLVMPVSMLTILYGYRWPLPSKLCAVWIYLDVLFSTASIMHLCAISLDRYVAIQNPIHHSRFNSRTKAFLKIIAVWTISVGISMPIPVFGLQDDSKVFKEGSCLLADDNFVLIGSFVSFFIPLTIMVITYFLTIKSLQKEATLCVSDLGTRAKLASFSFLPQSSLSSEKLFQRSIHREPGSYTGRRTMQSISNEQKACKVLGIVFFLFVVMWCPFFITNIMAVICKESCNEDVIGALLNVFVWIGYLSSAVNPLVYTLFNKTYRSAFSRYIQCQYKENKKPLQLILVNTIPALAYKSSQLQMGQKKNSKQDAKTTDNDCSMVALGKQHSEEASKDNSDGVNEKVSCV
In short: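 Antagonist-mode intracellular calcium assay: DOI (4 nM) added after 5 min compound pre-incubation at room temperature to dye-loaded HTR2A-CHO cells. Fluorescence followed for 3 min, sampled every second.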

[9] = target: 5-hydroxytryptamine receptor 2A (Homo sapiens) (UniProt P28223); experiment: 5-hydroxytryptamine receptor 2A (HTR2A) small molecule agonists, cell-based qHTS assay (AID 1963587); further: nearly all actives have a fitted effect of over 30% in size
In short: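 CHO cells stably expressing human HTR2A, plated 18 h, loaded with calcium dye 1 h at 37 C. Agonist mode: compounds added and intracellular calcium fluorescence recorded kinetically for 2 min at 1 sec intervals.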

[10] = target: Muscarinic acetylcholine receptor M1 (Homo sapiens) (UniProt P11229); experiment: Cholinergic receptor muscarinic 1 (CHRM1) small molecule antagonists, cell-based qHTS assay (AID 1963588); further: nearly all actives have a fitted effect of over 40% in size
Muscarinic acetylcholine receptor M1 (Homo sapiens), sequence (P11229 whole entry, looked up): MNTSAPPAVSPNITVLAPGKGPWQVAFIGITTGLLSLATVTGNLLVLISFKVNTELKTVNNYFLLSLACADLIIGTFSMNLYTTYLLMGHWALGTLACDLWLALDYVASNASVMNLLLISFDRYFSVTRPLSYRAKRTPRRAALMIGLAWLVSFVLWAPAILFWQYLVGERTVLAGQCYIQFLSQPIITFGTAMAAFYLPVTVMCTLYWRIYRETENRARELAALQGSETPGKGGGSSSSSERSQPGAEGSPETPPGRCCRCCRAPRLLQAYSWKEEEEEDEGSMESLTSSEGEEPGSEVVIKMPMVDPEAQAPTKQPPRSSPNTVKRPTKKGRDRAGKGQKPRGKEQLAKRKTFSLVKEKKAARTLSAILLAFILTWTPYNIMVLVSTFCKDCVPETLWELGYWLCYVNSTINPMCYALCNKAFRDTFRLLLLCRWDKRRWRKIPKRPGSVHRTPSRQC
In short: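 CHRM1-CHO calcium-flux assay, antagonist mode. Cells were seeded 18 h, dye-loaded 1 h at 37 C and given compound for 5 min at RT, then acetylcholine was added at 50nM. FDSS fluorescence was read 3 min; 15 concentrations, three runs.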

[11] = target: Muscarinic acetylcholine receptor M1 (Homo sapiens) (UniProt P11229); experiment: Cholinergic receptor muscarinic 1 (CHRM1) small molecule agonists, cell-based qHTS assay (AID 1963589); further: nearly all actives have a fitted effect of over 35% in size
In short: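 CHO cells stably expressing human CHRM1 were loaded with calcium dye for 1 h at 37 C, then compound was added in agonist mode. Intracellular calcium fluorescence was followed kinetically at 1 s intervals. Fifteen concentrations were tested in three independent runs.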

[12] = cAMP Responsive Elements (CRE) small molecule agonists, cell-based qHTS assay (AID 1963590)
In short: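 CRE-bla HEK 293T cells, 2,000/well in DMEM with 10% dialyzed FBS and 25 mM HEPES, pre-incubated 18 h at 37 C, then exposed to compound 3 h at 37 C. Beta-lactamase reporter read with LiveBLAzer B/G FRET substrate after 2 h at room temperature.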

[13] = cAMP Responsive Elements (CRE) small molecule antagonists, cell-based qHTS assay (AID 1963591; active means well fitted inhibition curve with a large enough effect in the signal ratio in the repeat runs, not every such curve was filed as active; the % refers to the signal ratio)
In short: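 CRE-bla HEK293T cells plated 18 h, then given compound plus NKH477 at 0.25 uM final for 3 h at 37C. Beta-lactamase reporter read with LiveBLAzer B/G FRET substrate after 2 h at room temperature.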

[14] = target: Beta-2 adrenergic receptor (Homo sapiens) (UniProt P07550); experiment: Adrenergic beta2 receptor (ADRB2) small molecule antagonists, cell-based qHTS assay (AID 1963592); further: series mostly up to about 92 µM; nearly all actives have a fitted effect of over 50% in size
Beta-2 adrenergic receptor (Homo sapiens), sequence (P07550 whole entry, looked up): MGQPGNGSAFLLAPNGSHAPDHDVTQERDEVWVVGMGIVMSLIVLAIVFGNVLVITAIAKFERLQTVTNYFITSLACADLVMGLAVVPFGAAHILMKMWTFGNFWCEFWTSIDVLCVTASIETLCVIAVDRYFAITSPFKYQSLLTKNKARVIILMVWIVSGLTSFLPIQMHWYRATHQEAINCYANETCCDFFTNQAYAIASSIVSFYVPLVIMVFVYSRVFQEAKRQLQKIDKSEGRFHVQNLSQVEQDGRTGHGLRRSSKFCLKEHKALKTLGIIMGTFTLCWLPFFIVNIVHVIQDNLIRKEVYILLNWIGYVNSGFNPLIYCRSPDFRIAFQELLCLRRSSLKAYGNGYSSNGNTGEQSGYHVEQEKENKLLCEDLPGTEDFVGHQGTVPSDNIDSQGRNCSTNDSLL
In short: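 Cells (CHO, stable ADRB2 overexpression) incubated 18-20hr at 37C; compounds added from DMSO; agonist mix (1nM isoproterenol, 100uM IBMX, 25uM Ro-20-1724) added; 0.5hr RT; d2-cAMP and anti-cAMP-cryptate added; 1hr RT; 665/615 nm read.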

[15] = target: D(2) dopamine receptor (Homo sapiens) (UniProt P14416); experiment: Dopamine D2 receptor (DRD2) small molecule agonists, cell-based qHTS assay (AID 1963594); further: nearly all actives have a fitted effect of over 35% in size
D(2) dopamine receptor (Homo sapiens), sequence (P14416 whole entry, looked up): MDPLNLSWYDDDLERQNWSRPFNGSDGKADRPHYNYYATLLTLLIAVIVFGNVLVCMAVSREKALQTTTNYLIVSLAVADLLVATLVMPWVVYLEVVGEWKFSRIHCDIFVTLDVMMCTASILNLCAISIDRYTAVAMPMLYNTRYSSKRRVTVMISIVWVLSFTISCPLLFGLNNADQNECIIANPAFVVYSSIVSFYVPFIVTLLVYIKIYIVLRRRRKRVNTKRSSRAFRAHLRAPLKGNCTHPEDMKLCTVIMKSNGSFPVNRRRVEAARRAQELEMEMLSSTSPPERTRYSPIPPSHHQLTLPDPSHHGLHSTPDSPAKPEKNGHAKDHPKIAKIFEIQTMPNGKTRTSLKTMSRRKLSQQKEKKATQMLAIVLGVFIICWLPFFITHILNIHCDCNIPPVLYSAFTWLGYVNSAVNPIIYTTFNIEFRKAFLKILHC
In short: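 HEK293 cells stably expressing human DRD2, pre-treated with PDE inhibitor Ro20-1724 (0.1 mM final) and compound 10 min at room temperature, then stimulated with NKH477 (200nM […]) for 30 min. cAMP read by HTRF (665/620 nm).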

[16] = target: D(2) dopamine receptor (Homo sapiens) (UniProt P14416); experiment: Dopamine D2 receptor (DRD2) small molecule antagonists, cell-based qHTS assay (AID 1963595; active means well fitted inhibition curve with a large enough effect in the signal ratio in the repeat runs, with a control signal flat; the % refers to the signal ratio)
In short: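 Readout: HTRF cAMP, cAMP-d2 competing with cellular cAMP for anti-cAMP cryptate, read after 1 h. Cells: DRD2-HEK293. Conditions: 0.1 mM Ro20-1724, 12 nM quinpirole, 200 nM NKH477, 30 min RT.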

[17] = target: Beta-2 adrenergic receptor (Homo sapiens) (UniProt P07550); experiment: Adrenergic beta2 receptor (ADRB2) small molecule agonists, cell-based qHTS assay (AID 1963593);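 further: CHO cells stably overexpressing human ADRB2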
In short: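 CHO cells stably over-expressing ADRB2 were plated overnight at 37C, then dosed with compounds plus a stimulation mix containing 100uM IBMX and 25uM Ro-20-1724 for 0.5hr at room temperature. cAMP was measured by HTRF competition, 1hr.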

[18] = p53 small molecule agonists, cell-based qHTS assay with rat liver microsomes: qHTS cell viability counter screen (AID 1963580); further: nearly all actives have a fitted effect of over 45% in size
In short: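 Viability is assessed in parallel with the p53 reporter read: HCT-116 p53RE-bla cells receive compounds plus rat microsomes and NADPH (0.5 mg/mL final apiece), incubate 16 h at 37 C, and then CellTiter-Glo luminescence is recorded.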

[19] = p53 small molecule agonists, cell-based qHTS assay (AID 1963582; active means well fitted activation curve with a large enough effect in the signal ratio in the repeat runs, not every such curve was filed as active; the % refers to the signal ratio)
In short: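 p53RE-bla reporter cells, compounds added in DMSO after 5 h plating, incubated 16 h at 37 C. Beta-lactamase read via 2 h room-temperature LiveBLAzer B/G FRET substrate, fluorescence intensity.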
On the % scale 0 is the no-effect control and ±100 the full control effect.

CC1=C(O)C(=O)CO1
inactive: Potency [1] | Potency [2] | Potency [3] | Potency [4] | Potency [5] | Potency [6] | Potency [7] | Potency [8] | Potency [9] | Potency [10] | Potency [11] | Potency [12] | Potency [13] | Potency [14] | Potency [15] | Potency [16]

C/C(C=O)=C\c1ccccc1
inactive: Potency [1] | Potency [2] | Potency [3] | Potency [4] | Potency [5] | Potency [6] | Potency [7] | Potency [8] | Potency [9] | Potency [10] | Potency [11] | Potency [12] | Potency [13] | Potency [14] | Potency [15] | Potency [16]

O=C(O)c1ccc(O)c(O)c1
inactive: Potency [1] | Potency [2] | Potency [3] | Potency [4] | Potency [5] | Potency [6] | Potency [7] | Potency [8] | Potency [9] | Potency [10] | Potency [12] | Potency [13] | Potency [14] | Potency [15] | Potency [16]

CCOc1ccc(C(=O)OCCN(CC)CC)cc1
inactive: Potency [1] | Potency [2] | Potency [3] | Potency [4] | Potency [5] | Potency [6] | Potency [7] | Potency [8] | Potency [9] | Potency [10] | Potency [12] | Potency [13] | Potency [14] | Potency [17] | Potency [15] | Potency [16]

C[C@@H](Oc1ccc(CNC(=O)c2cccnc2Oc2ccc3c(c2)OCO3)c(F)c1)C(=O)O
inactive: Potency [1] | Potency [2] | Potency [3] | Potency [4] | Potency [5] | Potency [6] | Potency [18] | Potency [9] | Potency [10] | Potency [11] | Potency [12] | Potency [14] | Potency [15] | Potency [16]

CC(=O)OC1C2(C)CCC(C2)C1(C)C (stereo not drawn)
inactive: Potency [1] | Potency [2] | Potency [3] | Potency [4] | Potency [5] | Potency [6] | Potency [7] | Potency [8] | Potency [9] | Potency [10] | Potency [11] | Potency [12] | Potency [13] | Potency [14] | Potency [17] | Potency [15] | Potency [16]

NC(Cc1c[nH]c2ccccc12)C(=O)O (stereo not drawn)
inactive: Potency [1] | Potency [2] | Potency [3] | Potency [4] | Potency [5] | Potency [6] | Potency [7] | Potency [9] | Potency [10] | Potency [11] | Potency [12] | Potency [13] | Potency [14] | Potency [15] | Potency [16]

C[Si](C)(C)O[Si](O)(O)O
inactive: Potency [1] | Potency [2] | Potency [3] | Potency [4] | Potency [5] | Potency [6] | Potency [7] | Potency [8] | Potency [9] | Potency [10] | Potency [11] | Potency [12] | Potency [13] | Potency [14] | Potency [17] | Potency [15] | Potency [16]

Fc1ccccc1
inactive: Potency [1] | Potency [2] | Potency [3] | Potency [4] | Potency [5] | Potency [6] | Potency [18] | Potency [10] | Potency [11] | Potency [12] | Potency [13] | Potency [14] | Potency [17] | Potency [15] | Potency [16]

CC(C)(CO)[N+](=O)[O-]
inactive: Potency [1] | Potency [2] | Potency [3] | Potency [4] | Potency [5] | Potency [6] | Potency [7] | Potency [8] | Potency [9] | Potency [10] | Potency [11] | Potency [12] | Potency [13] | Potency [14] | Potency [17] | Potency [15] | Potency [16]

OC1CCCCC1c1ccccc1 (stereo not drawn)
inactive: Potency [1] | Potency [2] | Potency [3] | Potency [4] | Potency [5] | Potency [6] | Potency [7] | Potency [8] | Potency [9] | Potency [10] | Potency [11] | Potency [12] | Potency [13] | Potency [14] | Potency [15] | Potency [16]

S=C(S)NCCNC(=S)S
inactive: Potency [1] | Potency [2] | Potency [3] | Potency [4] | Potency [5] | Potency [6] | Potency [7] | Potency [8] | Potency [9] | Potency [10] | Potency [12] | Potency [13] | Potency [14] | Potency [17] | Potency [15] | Potency [16]

c1cc2ccc3ccc4ccc5cccc6c(c1)c2c3c4c56
inactive: activity change, negative = cytotoxicity [1] 3.98% [at 3.27 µM] | activity, positive = activation [2] 4.07% [at 3.27 µM] | activity change [3] 0.532% [at 2.04 µM, active compounds read high] | activation [4] 0.0535% [at 2.72 µM] | activation [5] -0.291% [at 2.04 µM] | activity change, negative = cytotoxicity [6] -1.32% [at 2.33 µM] | activity change, negative = cytotoxicity [7] 2.26% [at 2.33 µM] | activation [19] 5.49% [at 2.33 µM] | activity, negative = inhibition [8] 1.93% [at 2.12 µM] | activation [9] 13.2% [at 2.65 µM] | activity, negative = inhibition [10] 5.84% [at 2.17 µM] | activation [11] 0.275% [at 2.72 µM] | activation [12] 6.38% [at 3.27 µM] | activity change, negative = inhibition [13] 7.84% [at 3.27 µM] | activity change, negative = inhibition [14] 4.76% [at 3.27 µM] | activation [15] -0.0755% [at 3.27 µM] | activity change, negative = inhibition [16] -0.594% [at 3.28 µM]

COc1nc(C)nc(N)n1
inactive: Potency [1] | Potency [2] | Potency [3] | Potency [4] | Potency [5] | Potency [6] | Potency [7] | Potency [8] | Potency [9] | Potency [10] | Potency [11] | Potency [12] | Potency [13] | Potency [14] | Potency [17] | Potency [16]
